For assay [1], the target named is Estrogen receptor beta (Homo sapiens) (UniProt Q92731). In words: OT_ER_ERbERb_1440: Odyssey Thera (OT) 24-hour HEK293T Protein-Complementation Assay for Estrogen Receptor-beta/-beta Homodimer (AID 2283380).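 Note: fluorescence gain from ER beta LBD homodimer complementation read by laser scanning cytometry; scored as signal increase over DMSO baseline for both agonists and antagonists.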 In a few lines:
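HEK293T cells stably expressing human ER-beta LBD (aa 310-547) PCA homodimer pair, dosed 24 h; formaldehyde-fixed, Draq5-stained. Readout: increase in nuclear (agonist) or nuclear plus cytoplasmic (antagonist) fluorescence intensity versus DMSO, gain-of-signal fitting.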

The target of assay [2] is Estrogen receptor (Homo sapiens) (UniProt P03372). In words: OT_ERa_GFPERaERE_0480: Odyssey Thera (OT) 8-hour HeLa Transcription Induction Assay for Estrogen Receptor (AID 2283381; active = hit-call score of the fitted dose curve at least 0.9, where 1 is the maximum; inactive = score below 0.9). An outline of the steps:
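HeLa cells dosed with compound and imaged by fluorescence microscopy at 8 h; GFP induction from an ERE reporter quantified by high-content image analysis and fitted as gain of signal against DMSO baseline.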

For assay [3] the target is unchanged. In words: OT_ERa_GFPERaERE_0120: Odyssey Thera (OT) 2-hour HeLa Transcription Induction Assay for Estrogen Receptor (AID 2283382). In a few lines:
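HeLa cells were dosed with test chemical and read 2 hours later for GFP-ERα/ERE-linked fluorescent protein induction by fluorescence microscopy. Gain-of-signal was fitted relative to DMSO baseline, quantified by high content image analysis.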

Assay [4] deals with Retinoic acid receptor RXR-alpha (Homo sapiens) (UniProt P19793). The assay can be described thus: OT_NURR1_NURR1RXRa_1440: Odyssey Thera (OT) 24-hour HEK293T Protein Complementation Assay for Nurr1/retinoid X receptor (RXR) (AID 2283386). In a few lines: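 HEK293T cells were dosed with compound and read 24 h later by fluorescence intensity in a protein-fragment complementation format, where Nurr1–RXRα interaction reconstitutes a split reporter. Activity was fitted as gain of signal relative to DMSO baseline.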
Retinoic acid receptor RXR-alpha (Homo sapiens), sequence (P19793 whole entry, looked up, the tested form may be a part): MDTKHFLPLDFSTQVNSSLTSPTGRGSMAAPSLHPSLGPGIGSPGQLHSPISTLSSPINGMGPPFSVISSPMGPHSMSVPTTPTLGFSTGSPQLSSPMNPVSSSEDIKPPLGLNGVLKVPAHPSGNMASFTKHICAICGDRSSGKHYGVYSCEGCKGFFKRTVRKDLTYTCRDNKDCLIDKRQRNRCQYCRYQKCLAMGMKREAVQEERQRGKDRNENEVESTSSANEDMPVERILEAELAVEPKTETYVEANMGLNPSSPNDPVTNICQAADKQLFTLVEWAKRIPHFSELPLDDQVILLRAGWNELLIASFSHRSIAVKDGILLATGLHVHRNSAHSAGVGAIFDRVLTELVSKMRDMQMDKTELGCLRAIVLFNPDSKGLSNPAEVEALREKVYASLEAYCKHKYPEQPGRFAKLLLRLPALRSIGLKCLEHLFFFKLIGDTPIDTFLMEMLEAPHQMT

The target of assay [5] is Peroxisome proliferator-activated receptor gamma (Homo sapiens) (UniProt P37231). In words: OT_PPARg_PPARgSRC1_0480: Odyssey Thera (OT) 8-hour Protein-Complementation Assay for Peroxisome Proliferator-activated Receptor Gamma / SRC-1 Co-activator (AID 2283387).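 Note: nuclear to cytoplasmic split Venus YFP fluorescence ratio reporting PPARg SRC-1 interaction.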 An outline of the steps:
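Protein-fragment complementation in HEK293T: Venus YFP halves (residues 1-158, 159-239, mutated to IFP1/IFP2) fused to PPARg/SRC-1. 8 h exposure; N/C ratio at 488 nm; DMSO negative control.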

Assay [6] has the same target. The assay can be described thus: OT_PPARg_PPARgSRC1_1440: Odyssey Thera (OT) 24-hour Protein-Complementation Assay for Peroxisome Proliferator-activated Receptor Gamma/ SRC-1 Co-activator (AID 2283388).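 Note: nuclear to cytoplasmic ratio of reconstituted Venus YFP fluorescence in fixed imaged cells.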 An outline of the steps: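 Cells carrying the PPARg/SRC-1 fragment-complementation reporter receive compound for 24 hours, are fixed and counterstained with Draq5, then imaged. Increased nuclear relative to cytoplasmic YFP fluorescence above DMSO baseline indicates binding activity.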

Assay [7] in a line: CEETOX_H295R_OHPREG: CeeTox H295R High-throughput Steroidogenesis Assay for OH-Pregnenolone (OHPREG) (AID 2283434; active = hit-call score of the fitted dose curve at least 0.9, where 1 is the maximum; inactive = score below 0.9). Particulars: actives raise or lower the signal. In a few lines:
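Human adrenal H295R cells were prestimulated 48 h with 10 uM forskolin, then exposed 48 h to chemical in 0.1% DMSO. Medium 17alpha-hydroxypregnenolone was quantified by HPLC-MS/MS after MTBE extraction; bidirectional fitting versus DMSO baseline.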

For assay [8], the target named is Agonist Androgen Response Element (ARE), AR (gene 367) (UniProt P10275). In words: OT_AR_ARELUC_AG_1440: Odyssey Thera (OT) 24-hour CHO-K1 Luciferase Assay for Agonist Androgen Response Element (ARE) (AID 2283379). In a few lines:
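Seed CHO-K1 cells; dose compounds for 24 h; add D-luciferin plus ATP in PBS; read luminescence. Signal increase relative to vehicle defines agonist activity, with at least 3 replicate wells per sample.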

For assay [9], the target named is Retinoic acid receptor RXR-alpha (Homo sapiens) (UniProt P19793). The assay can be described thus: OT_NURR1_NURR1RXRa_0480: Odyssey Thera (OT) 8-hour HEK293T Protein Complementation Assay for Nurr1/retinoid X receptor (RXR) (AID 2283385). An outline of the steps:
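HEK293T cells expressing Nurr1 and RXRα fused to reporter fragments were dosed with compound for 8 hours. Complex formation was read as fluorescence intensity and analysed as gain of signal against DMSO as baseline.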

Assay [10] is described as follows: CEETOX_H295R_11DCORT: CeeTox H295R High-throughput Steroidogenesis Assay for 11-Deoxycortisol (11DCORT) (AID 2283432; active = hit-call score of the fitted dose curve at least 0.9, where 1 is the maximum; inactive = score below 0.9;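 for AC50: 11-deoxycortisol secreted into the medium measured by LC-MS/MS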). Particulars: actives raise or lower the signal. An outline of the steps:
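Adrenal carcinoma line H295R, run per OECD 456 with minor changes, was forskolin-stimulated (10 uM, 48 h) before a 48 h chemical exposure at 0.1% DMSO. Secreted 11-deoxycortisol was quantified by HPLC-MS/MS.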

Molecules are shown by their SMILES. Results filed as inconclusive are left out. A structure can be active in one record and inactive in another. Activity calls are given as the source filed them. Rule for the calls, unless noted: active = hit-call score of the fitted dose curve at least 0.9, where 1 is the maximum; inconclusive = response in the unintended direction; inactive = score below 0.9.

This passage reports outcome and AC50 results from PubChem BioAssay (EPA / NIEHS).

Estrogen receptor beta (Homo sapiens), sequence (Q92731 whole entry, looked up, the tested form may be a part): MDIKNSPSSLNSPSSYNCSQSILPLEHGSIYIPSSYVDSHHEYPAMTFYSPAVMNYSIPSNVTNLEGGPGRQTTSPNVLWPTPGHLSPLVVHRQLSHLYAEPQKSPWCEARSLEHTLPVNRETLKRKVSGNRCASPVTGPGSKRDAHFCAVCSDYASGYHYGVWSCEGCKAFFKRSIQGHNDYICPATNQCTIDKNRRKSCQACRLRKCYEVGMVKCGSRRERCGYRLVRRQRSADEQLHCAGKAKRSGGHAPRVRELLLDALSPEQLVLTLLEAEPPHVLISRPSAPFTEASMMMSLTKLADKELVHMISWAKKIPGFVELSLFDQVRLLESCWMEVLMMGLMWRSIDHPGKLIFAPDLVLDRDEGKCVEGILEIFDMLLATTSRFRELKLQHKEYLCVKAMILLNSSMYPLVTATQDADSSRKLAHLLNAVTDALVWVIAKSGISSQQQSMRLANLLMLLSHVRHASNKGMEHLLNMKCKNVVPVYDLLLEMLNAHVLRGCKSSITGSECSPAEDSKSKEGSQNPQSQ
Agonist Androgen Response Element (ARE), AR (gene 367), sequence (P10275 whole entry, looked up): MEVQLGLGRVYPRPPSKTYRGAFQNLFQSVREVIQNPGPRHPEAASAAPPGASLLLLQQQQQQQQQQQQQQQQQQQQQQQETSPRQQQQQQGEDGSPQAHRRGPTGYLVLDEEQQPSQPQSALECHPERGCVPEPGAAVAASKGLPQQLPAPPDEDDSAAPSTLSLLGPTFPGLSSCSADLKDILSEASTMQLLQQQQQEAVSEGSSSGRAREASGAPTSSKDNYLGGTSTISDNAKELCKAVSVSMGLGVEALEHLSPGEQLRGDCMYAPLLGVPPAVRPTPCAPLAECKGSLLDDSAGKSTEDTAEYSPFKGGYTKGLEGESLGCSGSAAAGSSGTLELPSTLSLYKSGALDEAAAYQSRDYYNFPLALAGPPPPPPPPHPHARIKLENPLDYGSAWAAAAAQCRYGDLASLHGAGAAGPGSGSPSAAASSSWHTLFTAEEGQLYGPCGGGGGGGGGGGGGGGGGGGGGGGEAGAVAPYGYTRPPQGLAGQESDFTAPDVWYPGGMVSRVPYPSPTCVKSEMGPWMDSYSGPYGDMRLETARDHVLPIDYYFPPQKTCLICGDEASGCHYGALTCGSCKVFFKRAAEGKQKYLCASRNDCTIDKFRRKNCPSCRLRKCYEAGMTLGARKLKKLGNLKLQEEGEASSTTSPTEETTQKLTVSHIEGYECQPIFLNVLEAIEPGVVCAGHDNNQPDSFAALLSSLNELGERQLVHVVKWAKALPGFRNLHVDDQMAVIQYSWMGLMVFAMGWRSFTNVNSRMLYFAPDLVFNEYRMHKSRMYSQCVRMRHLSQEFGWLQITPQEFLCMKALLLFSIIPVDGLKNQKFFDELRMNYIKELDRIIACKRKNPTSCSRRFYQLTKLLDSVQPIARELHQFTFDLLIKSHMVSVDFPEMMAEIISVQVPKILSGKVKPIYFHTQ
Peroxisome proliferator-activated receptor gamma (Homo sapiens), sequence (P37231 whole entry, looked up, the tested form may be a part): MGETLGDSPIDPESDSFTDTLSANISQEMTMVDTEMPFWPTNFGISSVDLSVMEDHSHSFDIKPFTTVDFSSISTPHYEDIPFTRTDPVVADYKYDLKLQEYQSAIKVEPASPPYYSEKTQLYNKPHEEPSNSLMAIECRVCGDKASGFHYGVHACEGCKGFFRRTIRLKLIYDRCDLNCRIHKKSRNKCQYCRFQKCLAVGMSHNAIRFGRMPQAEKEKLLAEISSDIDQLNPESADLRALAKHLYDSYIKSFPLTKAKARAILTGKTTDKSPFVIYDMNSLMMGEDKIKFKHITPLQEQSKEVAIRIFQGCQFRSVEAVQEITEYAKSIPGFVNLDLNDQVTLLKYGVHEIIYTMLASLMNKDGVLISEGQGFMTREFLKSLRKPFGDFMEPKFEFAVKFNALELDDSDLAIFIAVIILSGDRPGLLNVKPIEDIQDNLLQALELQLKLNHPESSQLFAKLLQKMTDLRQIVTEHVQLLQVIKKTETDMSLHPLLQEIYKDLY
Estrogen receptor (Homo sapiens), sequence (P03372 whole entry, looked up): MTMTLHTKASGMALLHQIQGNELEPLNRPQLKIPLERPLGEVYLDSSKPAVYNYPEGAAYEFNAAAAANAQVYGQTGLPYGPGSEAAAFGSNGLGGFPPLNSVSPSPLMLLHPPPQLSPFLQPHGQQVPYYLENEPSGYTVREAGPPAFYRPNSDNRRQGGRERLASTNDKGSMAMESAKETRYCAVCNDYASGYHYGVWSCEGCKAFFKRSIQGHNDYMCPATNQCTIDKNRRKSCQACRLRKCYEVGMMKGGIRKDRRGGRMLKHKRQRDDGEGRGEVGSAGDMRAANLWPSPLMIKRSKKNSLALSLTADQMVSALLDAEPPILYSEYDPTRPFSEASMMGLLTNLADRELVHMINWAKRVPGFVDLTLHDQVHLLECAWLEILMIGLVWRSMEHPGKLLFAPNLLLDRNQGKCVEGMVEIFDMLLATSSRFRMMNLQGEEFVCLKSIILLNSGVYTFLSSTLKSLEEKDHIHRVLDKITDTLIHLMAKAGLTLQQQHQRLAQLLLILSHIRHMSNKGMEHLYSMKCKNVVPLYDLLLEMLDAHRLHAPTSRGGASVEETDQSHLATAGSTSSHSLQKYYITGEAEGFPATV

Consider `CC(C)Nc1nc(Cl)nc(NC(C)C)n1`, for which the molecule was classed as inactive in assay [1], in assay [2], in assay [3], in [4], in assay [5] and in assay [6]. Besides, the molecule was called inactive in assay [7].
With `COCc1cnc(C2=NC(C)(C(C)C)C(=O)N2)c(C(=O)O)c1` (configuration not stated), the call in [8], in assay [1], in assay [2], in assay [3], in [9] and in [4] was inactive. The molecule was called inactive in assay [5], in assay [6], in [10] and in assay [7].
For `CC1(C)CCC(=Cc2ccc(Cl)cc2)C1(O)Cn1cncn1` (configuration not stated), the call in [8], in assay [1], in assay [3], in assay [4], in assay [5] and in [6] was inactive. For the same molecule, the call in assay [10] and in [7] was inactive.
The AC50 is the concentration at which the activity in the assay is half-maximal. Regarding `CC(C)N1C(=O)N(c2ccccc2)CSC1=NC(C)(C)C`, the concentration at half-maximal activity (AC50) in [1] is 27.7 µM (active); in assay [9], 74.4 µM (active); in [4], 80.8 µM (active). Also, the outcome in [2], in assay [3], in assay [9], in assay [4], in [5] and in assay [6] was inactive.
For `CCCC(=NOCC)C1=C(O)CC(CC(C)SCC)CC1=O` (configuration not stated), the outcome in assay [1], in assay [2], in assay [3], in [9], in assay [4] and in assay [5] was inactive. The outcome in [6], in assay [10] and in assay [7] was inactive.
Consider `OC(c1ccc(Cl)cc1)(c1ccc(Cl)cc1)C(Cl)(Cl)Cl`, for which the AC50 in assay [1] was 12.3 µM (active). Also, the outcome in assay [2], in assay [3], in assay [5] and in assay [6] was inactive.
As for `CCSC(=O)N1CCCCCC1`, the molecule was called inactive in [1], in assay [2], in assay [3], in [4], in [5] and in [6]. Moreover, the outcome in assay [7] was inactive.
Regarding `CCCN(CC)CC1COC2(CCC(C(C)(C)C)CC2)O1` (configuration not stated), the call in assay [1], in assay [3], in assay [9] and in assay [4] was inactive. For the same molecule, the results for the AC50 in [9], in assay [10] and in [7] were 50 µM (active), 0.202 µM (active) and 0.131 µM (active), respectively.
`CC(C)(C)C(=O)C(Oc1ccc(Cl)cc1)n1cncn1` (configuration not stated): the molecule was classed as inactive in assay [1], in assay [2], in assay [3], in assay [9], in assay [5] and in assay [6]. Further, the figures for the AC50 in [10] and in assay [7] were 58.9 µM (active) and 21.6 µM (active), respectively.
As to `CCCCC(O)(Cn1cncn1)c1ccc(Cl)cc1Cl` (configuration not stated), the call in assay [8], in assay [1], in assay [2], in assay [5] and in assay [6] was inactive. Besides, in assay [3], the AC50 was 77.5 µM (active).
For `Cc1cnc(C2=NC(C)(C(C)C)C(=O)N2)c(C(=O)O)c1` (configuration not stated), the call in assay [8], in [1], in assay [2], in assay [3], in assay [9] and in [4] was inactive. The molecule was classed as inactive in assay [5] and in assay [6].
Consider `COP(=S)(OC)Oc1ccc([N+](=O)[O-])c(C)c1`, for which the molecule was classed as inactive in assay [1], in assay [2], in assay [3], in assay [9], in assay [4] and in [5]. For the same molecule, the molecule was classed as inactive in assay [6] and in assay [7]. Further, the AC50 in assay [10] is 6.36 µM (active).
For the molecule `COP(=S)(OC)SCn1nnc2ccccc2c1=O`, the molecule was called inactive in assay [8], in assay [1], in assay [2], in [3], in [5] and in [6]. Further, the outcome in assay [7] was inactive.
Turning to `COC(=O)c1c(C(F)F)nc(C(F)(F)F)c(C2=NCCS2)c1CC(C)C`, the molecule was classed as inactive in assay [8], in [2], in [3], in assay [9], in assay [4] and in assay [5]. Moreover, the outcome in assay [6] was inactive. Further, the AC50 in [1] is 43.7 µM (active).
For the molecule `C=CCOC(=O)C(C)(C)OC(=O)c1cc(-n2c(=O)cc(C(F)(F)F)n(C)c2=O)ccc1Cl`, the call in [1], in assay [3], in assay [9], in assay [4], in [5] and in assay [6] was inactive.
In the case of `CCCCOCN(C(=O)CCl)c1c(CC)cccc1CC`, the outcome in [1], in [3], in assay [9], in [4], in assay [5] and in [6] was inactive. In addition, the concentration at half-maximal activity (AC50) was 71.3 µM (active) in assay [2] and 76.8 µM (active) in assay [4].
